# Measurements: PubChem BioAssay (NCI)
# Where “and” joins values, the source holds several entries; their conditions need not be identical. Equal values may be shown once. About 83,000 compounds went through this panel and 20% of them were active in at least one assay; those are over-represented in the sample as a whole.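 96-well plates, one dose, 48 hours. Percent growth reported; active if below 10.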 Values without a mark were called inactive. Calls of active or inactive are those of the source.
# System: UACC-62 melanoma
# Assay: NCI-60 one-dose screen, 48 h (100 = growth as untreated, 0 = no growth, -100 = all killed)
# Conditions: 0.01 µM
# Description: Growth inhibition of the UACC-62 human tumor cell line is measured as a screen for anti-cancer activity. Cells are grown in 96 well plates and exposed to the test compound for 48 hours. Compounds are tested at a single concentration, which is 10^-5 M for most compounds. The reported endpoint is percent growth (GI% or GIPRCNT), where numbers from 0 - 100% represent growth inhibition, and numbers from -100% - 0 represent cell death. For example, a value of 40 represents 60% growth inhibition. A value of 0 means no net growth occurred over the course of the experiment. A value of -40 indicates 40% of cells at the beginning of the experiment died by the end of the experiment. A value of -100 means all cells are dead at the end of the experiment.
# NCI-60 Human Tumor Cell Lines Screen was performed using the standard one-dose NCI protocol, which is described in more detail at https://dtp.cancer.gov/discovery_development/nci-60/default.htm.
# Compounds with GIPRCNT values below 10 were considered active. Activity score was based on GIPRCNT using the following formula: […]
# Score is 0 for GIPRCNT values of 100 or above, 50 for GIPRCNT values of 0, and 100 for GIPRCNT values of -100.
row,SMILES,growth
1,CC(=O)O[C@H]1C(=O)[C@@]2(C)[C@H]([C@H](OC(=O)c3ccccc3)[C@]3(O)C[C@H](OC(=O)[C@H](O)[C@@H](NC(=O)c4ccccc4)c4ccccc4)C(C)=C1C3(C)C)[C@]1(OC(C)=O)CO[C@@H]1C[C@@H]2O,24.9%

# Same assay, conditions: 2.5 µM
row,SMILES,growth
1,CC(=O)O[C@H]1C(=O)[C@@]2(C)[C@H]([C@H](OC(=O)c3ccccc3)[C@]3(O)C[C@H](OC(=O)[C@H](O)[C@@H](NC(=O)c4ccccc4)c4ccccc4)C(C)=C1C3(C)C)[C@]1(OC(C)=O)CO[C@@H]1C[C@@H]2O,34.2%

# Same assay, conditions: 5 µM
row,SMILES,growth
1,CC(=O)O[C@H]1C(=O)[C@@]2(C)[C@H]([C@H](OC(=O)c3ccccc3)[C@]3(O)C[C@H](OC(=O)[C@H](O)[C@@H](NC(=O)c4ccccc4)c4ccccc4)C(C)=C1C3(C)C)[C@]1(OC(C)=O)CO[C@@H]1C[C@@H]2O,40.3%

# Same assay, conditions: 10 µM
row,SMILES,growth
1,COc1ccc(N)c2c1C(=O)c1ccccc1C2=O,94.3%
2,S=C1SCN(CCc2ccccc2)CN1CCc1ccccc1,94.9%
3,CN(CC(=O)O)c1ccc(/C=C/c2ccnc3ccccc23)cc1,72.3%
4,CC1CCC2(C(=O)O)CCC3(C)C(=CCC4C5(C)CC(O)C(O)C(C)(CO)C5C(O)CC43C)C2C1C (stereo not given),104%
5,Cn1c2nc3ccccc3c-2nc2ccccc21,87.4% and 91.2%
6,O=C1C(Cl)=C(Cl)C(Cl)(Cl)C(Cl)C1(Cl)Cl (stereo not given),98.7%
7,C=C1N(C)c2ccc(Cl)cc2C1(C)C,69.5%
8,COc1cc(N)ccc1Nc1c2ccccc2nc2ccccc12,89.6%
9,CN(C)c1ccc(/C=C/c2ccnc3ccccc23)cc1N,63.3%
10,Cc1cc(N=C2C=CC(=[N+](C)C)C=C2)c(N)cc1N,89.8%
11,O=C(O)c1ccccc1.[Ag],105%
12,O=C(NC(=S)Nc1ccccn1)c1ccccc1,93.1%
13,N#C/C(=C/N1C(=O)/C(=C/c2ccc([N+](=O)[O-])cc2)SC1=S)c1nc2ccccc2s1,70.1%
14,O=S(=O)(c1cc(Cl)ccc1O)c1cc(Cl)ccc1O,31.1%
15,COc1ccc2c(c1)[nH]c1c(/C=C/c3ccccc3)nccc12,78.9%
16,Cc1cc(Cl)ccc1NC(=O)/C(Cl)=C1/Sc2ccccc2NC1=O,74%
17,COc1ccc2oc(-c3ccc(Cl)cc3)c(N3CCN(C)CC3)c2c1,-52.6% (active)

row,SMILES,growth
1,Cn1ncc2cc3c(Nc4ccc(Cl)cc4)cccc3nc21,98.6%
2,S=P(N1CC1)(N1CC1)N1CC1,100% and 71.7%
3,O=C1C=CC(=O)N1c1ccc(N2C(=O)C=CC2=O)cc1,96.5%
4,Nc1nc(N)c2cc(Sc3ccc4ccccc4c3)ccc2n1,27.3%
5,CCC(C)(c1ccc(O)c(C)c1)c1ccc(O)c(C)c1,68.9%
6,O=C1c2cccc3cc([N+](=O)[O-])cc(c23)C(=O)N1CCN1CCCC1,-66.1% (active)
7,CC(=O)O[C@H]1C(=O)[C@@]2(C)[C@H]([C@H](OC(=O)c3ccccc3)[C@]3(O)C[C@H](OC(=O)[C@H](O)[C@@H](NC(=O)c4ccccc4)c4ccccc4)C(C)=C1C3(C)C)[C@]1(OC(C)=O)CO[C@@H]1C[C@@H]2O,41.8% and 42.9%
8,NCc1c(O)ccc2ccccc12,95.4%
9,O=C1c2ccccc2CCC1(Br)Br,32.1%
10,CCC(=O)Oc1ccc(/C=N/NC(N)=S)nc1,7.95% (active)
11,COc1ccc(C(C#N)=C2C=CC(=NO)C=C2)cc1,66.3%
12,O=[N+]([O-])c1cc(S(=O)(=O)Nc2ccccc2)ccc1Cl,84.7%
13,O=C(CNS(=O)(=O)Cc1ccccc1)NNc1ccccc1,14.9%
14,CCOC(=O)[C@]1(Br)CC[C@@]1(Br)C(=O)OCC,77.9%
15,COc1cccc(C(c2cc3c(cc2O)OCO3)N2CCOCC2)c1OC (stereo not given),95.3%
16,Cc1cc(C)c(N2C(=O)CC(Sc3ccccc3N)C2=O)c(C)c1 (stereo not given),60.8%

# Same assay, conditions: 100 µM
row,SMILES,growth
1,COc1cc2c(cc1C[N+](C)(C)CSc1ccccc1)-c1ccccc1CC2,-96.4% (active) and -92.3% (active)
2,N#CC(=S)Nc1cccc(Cl)c1,1.5% (active) and -86.8% (active)
3,C=C(C)[C@@H]1CCc2c(O)c(O)c(=O)cc(C)c2C1,-52.3% (active) and -85% (active)
4,S=P(N1CC1)(N1CC1)N1CC1,37.1%
